Results reported in PubChem BioAssay.
Activity calls are given as the source filed them. Cut-off read from the data, not from the text of the source: active = inhibition above about 31%; inactive = the rest.

test: yeast transport mutant growth inhibition pilot in 384-well plates, post-Golgi transport modulator project (AID 636); conditions: absorbance 615 nm, about 18 h, stronger effect = higher value

| SMILES | inhibition |
| --- | --- |
| O=c1[nH]c2ccccc2nc1NCCN1CCOCC1 | -0.79% (inactive) |
| c1ccc(Nc2ccccc2Nc2ccccn2)nc1 | -3.33% (inactive) |
| COc1ccc(-n2c(COc3cccc(C)c3)nnc2SCC(=O)NCc2ccco2)cc1 | -2.84% (inactive) |
| C=CCc1cc(C(=O)N2CCCCC2)ccc1O | -2.5% (inactive) |
| CCCC(=O)Nc1ccc2oc(-c3cccnc3)nc2c1 | -4% (inactive) |
| Cc1ccccc1-n1c(=O)cc(N2CCN(C(=O)c3ccco3)CC2)[nH]c1=O | 0.77% (inactive) |
| O=C(O)CN1C(=O)C2(OCCCO2)c2ccccc21 | -0.91% (inactive) |
| CC(C)(C)C(=O)/C=C(\N)c1ccccn1 | -1.04% (inactive) |
| CCOC(=O)C1CCCN(c2c(N3CCN(c4ccccn4)CC3)c(=O)c2=O)C1 (stereo not given) | 0% (inactive) |
| CC1CCN(S(=O)(=O)c2ccc(S(=O)(=O)NCC(=O)C(C)(C)C)cc2)CC1 | -6.97% (inactive) |
| O=C(CSc1nnc2scc(-c3ccccc3)n12)N1CCN(Cc2ccccc2)CC1 | -5.66% (inactive) |
| CC1(C)CNC(=O)CC(C)(C)N1O | -1.43% (inactive) |
| Cc1cc(NC(=O)CCOc2ccccc2)no1 | -2.34% (inactive) |
| CCOc1ccc2cc(C#N)c(SCC(=O)N3CCCC3)nc2c1 | 6.45% (inactive) |
| COc1cccc(Oc2cnc(N)nc2-c2ccc(OC)cc2O)c1 | -0.52% (inactive) |
| CCOC(OCC)P(=O)(C(C)C)C(C)C | -1.17% (inactive) |
| O=C1C(C=NCCCn2ccnc2)=C(O)c2ccccc21 | -5.14% (inactive) |
| CCCN(S(=O)(=O)c1ccc(OCC)cc1)S(=O)(=O)c1cccs1 | 0.8% (inactive) |
| N#Cc1nc(COc2ccc(Br)cc2)oc1N1CCCC1 | -7.07% (inactive) |
| CCOC(=O)N1CCN(Cc2cc(=O)oc3ccc4ccccc4c23)CC1 | -7.07% (inactive) |

| SMILES | inhibition |
| --- | --- |
| COc1ccc(OC)c(C2C3=C(CCCC3=O)Nc3c2c(=O)n(C)c(=O)n3C)c1 (stereo not given) | -2.24% (inactive) |
| CCOc1ccc(C2CC(=O)NC3=C2C(=O)CCC3)cc1Cl (stereo not given) | -4.21% (inactive) |
| COc1ccc2nc(NC(=O)c3ccoc3C)sc2c1 | -3.82% (inactive) |
| O=C(NCC(=O)N1CCC(N2CCCCC2)CC1)C1CCCCC1 | -5.84% (inactive) |
| O=C(NCCN1CCOCC1)c1ccc2c(c1)N(Cc1ccccc1)C(=O)CS2 | 0.67% (inactive) |
| CCC(c1nnnn1Cc1ccco1)N(CCc1ccccc1)Cc1cc2cccc(C)c2[nH]c1=O (stereo not given) | -5% (inactive) |
| CC(C)=CCCC(C)N(C=O)C(C)CCC=C(C)C (stereo not given) | -0.68% (inactive) |
| Cc1c(C(=O)NCc2cccnc2)oc2ccc(S(=O)(=O)N3CCCCC3)cc12 | -0.39% (inactive) |
| Cc1ccc(C(C)C)c(OCCn2c(=O)oc3ccccc32)c1 | 0.79% (inactive) |
| CCn1nc(C(=O)OCC(=O)N2CCc3ccccc32)c2ccccc2c1=O | 1.41% (inactive) |
| COC(=O)c1cc(-c2c(C)oc3cc(O)ccc3c2=O)c(C)o1 | -4.94% (inactive) |
| CCOC(=O)N1CCN(S(=O)(=O)c2ccc(OCC)c(C)c2)CC1 | -1.95% (inactive) |
| CC1CC(=O)C2=C(C1)OC(N)=C(C#N)C2c1coc2ccccc2c1=O (stereo not given) | -7.33% (inactive) |
| COc1ccc(-c2nnc(SCCC(=O)O)n2-c2ccccc2)cc1 | -0.53% (inactive) |
| CCCCn1c(SCC(=O)Nc2ccc(OC)cc2)nc2ccc(N3CCOCC3)cc2c1=O | -2.8% (inactive) |
| CCOC(=O)c1cc2cc(F)ccc2nc1C | -0.93% (inactive) |
| Cc1nc2ccccn2c1C(=O)NCCCN1CCOCC1 | -0.27% (inactive) |
| Cc1cc(-c2ccccc2)c2c3c(cn2n1)c(=O)n(C)c(=O)n3C | -2.37% (inactive) |
| CCOC(=O)N1CCC(O)(c2cc(C)c(C)cc2C)CC1 | -4.19% (inactive) |
| O=C(C1CCCN(S(=O)(=O)c2cccnc2)C1)N1CCN(c2ccccn2)CC1 (stereo not given) | 0% (inactive) |
